Compounds without any hit were thinned out: in the full panel of roughly 79,000, 15% have a hit. The source made the active and inactive calls. Cut-off read from the data, not from the text of the source: active = growth inhibition above about 70%; inactive = the rest.
test: NCI Yeast Anticancer Drug Screen. Data for the rad50 strain (AID 155);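 note: 0% = growth of vehicle-only cultures of the same strain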; details: S. cerevisiae rad50 strain growth inhibition; at 5.0 µM (retest, dose inferred, filed as 0.5); active compounds read high
Procedure, shortened: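 Genetically altered yeast (DNA repair pathway); compound treatment; growth inhibition vs vehicle ctrl.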

| Compound | growth inhibition |
| --- | --- |
| CCN(CC)CC[n+]1ccc2c(C)c3[nH]c4ccc(O)cc4c3c(C)c2c1 | 36% (inactive) |
| O=[n+]1c2ccc(Cl)cc2n([O-])c2ccc(Cl)cc21 | -9% (inactive) |
| CCOP(=O)(OCC)C(Cc1ccccc1)N=C(c1ccccc1)c1ccccc1 (stereo not drawn) | 12% (inactive) |
| CC[C@@]1(O)C(=O)OCc2c1cc1n(c2=O)Cc2cc3c(N)cccc3nc2-1 | 81% (active) |
| COC1C=COC2(C)Oc3c(C)c(O)c4c(c3C2=O)/C(=N/C2CCC(O)OC2C)C=C(NC(=O)/C(C)=C\C(=O)C2CC2C(O)C(C)C(O)C(C)C(OC(C)=O)C1C)C4=O (stereo not drawn) | -16% (inactive) |
| COc1cc2c(c(OC)c1OC)-c1c(cc3c(c1OC)OCO3)CC(C)C(C)(O)C2OC(=O)c1ccccc1 (stereo not drawn) | -3% (inactive) |
| O=c1ssc2ncccc12 | 24% (inactive) |
| O=C1C2C(C(=O)N1c1ccc(OCc3ccccc3)cc1)C1c3ccccc3C2C2CCCCN21 (stereo not drawn) | 3% (inactive) |
| COc1ccc(-c2cn(-c3ccc(I)cc3)c3ncnc(N)c23)cc1 | 4% (inactive) |
| CCOC(=O)C(NC(=O)c1ccccc1)(N1CCN(c2cc3c(cc2F)c(=O)c(C(=O)O)cn3C2CC2)CC1)C(F)(F)F (stereo not drawn) | -7% (inactive) |
| C/C(=N\O)C1CC2C=C(C#N)C1N(Cc1ccccc1)C2 (stereo not drawn) | -6% (inactive) |
| CC/C(=C(\c1ccccc1)c1ccc(OCCN(C)C)cc1)c1ccccc1 | 44% (inactive) |
| COc1ccccc1N=NC(C(=O)c1ccccc1)C(=O)c1ccccc1 | 34% (inactive) |
| CC(O)C(O)C(O)C(/C=N\Nc1ccccc1)=N/Nc1ccccc1 (stereo not drawn) | 19% (inactive) |
| COc1ccc(/C=C2\SC(=S)N(/C=C/c3nc4ccccc4[nH]c3=O)C2=O)cc1OC | -12% (inactive) |
| N#CN=Nc1cc(Cl)c(N=NC#N)cc1Cl | -22% (inactive) |
| Cc1ccc(S(=O)(=O)Oc2cc(Cl)c(Cl)cc2Cl)cc1 | 9% (inactive) |
| c1ccc2c(c1)Oc1cccc3cccc-2c13 | 95% (active) |
| O=C(c1ccc(Cl)cc1Cl)C(Cl)Cl | 46% (inactive) |
| CC(C)C1=CCC2C(=C1)CCC1C(C)(C(=O)O)CCCC21C (stereo not drawn) (tested in a mixture with another compound) | 30% (inactive) |

| Compound | growth inhibition |
| --- | --- |
| COc1cc(/C=C2\CCc3ccccc3C2=O)cc(OC)c1OC | 15% (inactive) |
| CC(=O)[O][Bi]([c]1ccccc1)[c]1ccccc1 | 27% (inactive) |
| S=C(N/N=C/c1ccccn1)Nc1ccc(Cl)cc1 | -7% (inactive) |
| COc1cc(CC2CC(c3ccc4c(c3)OCO4)OC2=O)cc(OC)c1OC (stereo not drawn) | -6% (inactive) |
| CNC1C(OC2C(OC3C(O)C(O)C(N=C(N)N)C(O)C3N=C(N)N)OC(C)C2(O)CO)OC(CO)C(O)C1O (stereo not drawn) | -19% (inactive) |
| NNC(=O)CCc1ccc2ccc3ccccc3c2c1 | -13% (inactive) |
| Oc1ccc2ccccc2c1C(c1ccc(Cl)cc1)c1c(O)ccc2ccccc12 | 99% (active) |
| CCCCN(CCCC)CCSc1ccc(Cl)cc1 | 2% (inactive) |
| CCC(C)COC(=O)c1ccc(N=Cc2ccc(C=Nc3ccc(C(=O)OCC(C)CC)cc3)cc2)cc1 (stereo not drawn) | 96% (active) |
| CC1(C)C(=O)OC(n2cc(F)c(=O)[nH]c2=O)C1=O (stereo not drawn) | 25% (inactive) |
| O=[N+]([O-])CC(SCc1ccccc1)c1ccc2c(c1)OCO2 (stereo not drawn) | 30% (inactive) |
| COc1cc2c(cc1[N+](=O)[O-])C(=O)C(Br)(Br)CCC2 | 8% (inactive) |
| OCC1OC(OCC(O)C(O)C(O)C(/C=N/Nc2ccccc2)=N/Nc2ccccc2)C(O)C(O)C1O (stereo not drawn) | 15% (inactive) |
| COc1ccc(N=C2C(=O)Nc3ccc(Br)cc32)cc1 | 50% (inactive) |
| Cn1c(=O)c2ccccc2c2ccccc21 | -132% (inactive) |
| CC[n+]1ccc2c(C)c3[nH]c4ccc(O)cc4c3c(C)c2c1 | 58% (inactive) |
| CC(=O)ON1C(=O)c2cccc3cccc(c23)C1=O | 51% (inactive) |
| COc1ccc2ccc3ccccc3c2c1C=O | 9% (inactive) |
| OC1CCCc2c1cc1ccc3cccc4ccc2c1c34 (stereo not drawn) | 30% (inactive) |

same assay, conditions: S. cerevisiae rad50 strain growth inhibition; at 11.0 µM; active compounds read high

| Compound | growth inhibition |
| --- | --- |
| CCN(CC)CC[n+]1ccc2c(C)c3[nH]c4ccc(O)cc4c3c(C)c2c1 | 72% (active) |
| O=[n+]1c2ccc(Cl)cc2n([O-])c2ccc(Cl)cc21 | 39% (inactive) |
| CCOP(=O)(OCC)C(Cc1ccccc1)N=C(c1ccccc1)c1ccccc1 (stereo not drawn) | 27% (inactive) |
| CC[C@@]1(O)C(=O)OCc2c1cc1n(c2=O)Cc2cc3c(N)cccc3nc2-1 | 88% (active) |
| COC1C=COC2(C)Oc3c(C)c(O)c4c(c3C2=O)/C(=N/C2CCC(O)OC2C)C=C(NC(=O)/C(C)=C\C(=O)C2CC2C(O)C(C)C(O)C(C)C(OC(C)=O)C1C)C4=O (stereo not drawn) | -2% (inactive) |
| COc1cc2c(c(OC)c1OC)-c1c(cc3c(c1OC)OCO3)CC(C)C(C)(O)C2OC(=O)c1ccccc1 (stereo not drawn) | -25% (inactive) |
| O=c1ssc2ncccc12 | 82% (active) |
| O=C1C2C(C(=O)N1c1ccc(OCc3ccccc3)cc1)C1c3ccccc3C2C2CCCCN21 (stereo not drawn) | 13% (inactive) |
| COc1ccc(-c2cn(-c3ccc(I)cc3)c3ncnc(N)c23)cc1 | -2% (inactive) |
| CCOC(=O)C(NC(=O)c1ccccc1)(N1CCN(c2cc3c(cc2F)c(=O)c(C(=O)O)cn3C2CC2)CC1)C(F)(F)F (stereo not drawn) | 14% (inactive) |
| C/C(=N\O)C1CC2C=C(C#N)C1N(Cc1ccccc1)C2 (stereo not drawn) | 0% (inactive) |
| CC/C(=C(\c1ccccc1)c1ccc(OCCN(C)C)cc1)c1ccccc1 | 64% (inactive) |
| COc1ccccc1N=NC(C(=O)c1ccccc1)C(=O)c1ccccc1 | -16% (inactive) |
| CC(O)C(O)C(O)C(/C=N\Nc1ccccc1)=N/Nc1ccccc1 (stereo not drawn) | 10% (inactive) |
| COc1ccc(/C=C2\SC(=S)N(/C=C/c3nc4ccccc4[nH]c3=O)C2=O)cc1OC | 12% (inactive) |
| N#CN=Nc1cc(Cl)c(N=NC#N)cc1Cl | -7% (inactive) |
| Cc1ccc(S(=O)(=O)Oc2cc(Cl)c(Cl)cc2Cl)cc1 | 11% (inactive) |
| c1ccc2c(c1)Oc1cccc3cccc-2c13 | 5% (inactive) |
| O=C(c1ccc(Cl)cc1Cl)C(Cl)Cl | 13% (inactive) |
| CC(C)C1=CCC2C(=C1)CCC1C(C)(C(=O)O)CCCC21C (stereo not drawn) (tested in a mixture with another compound) | 16% (inactive) |

| Compound | growth inhibition |
| --- | --- |
| COc1cc(/C=C2\CCc3ccccc3C2=O)cc(OC)c1OC | -17% (inactive) |
| CC(=O)[O][Bi]([c]1ccccc1)[c]1ccccc1 | 73% (active) |
| S=C(N/N=C/c1ccccn1)Nc1ccc(Cl)cc1 | -27% (inactive) |
| COc1cc(CC2CC(c3ccc4c(c3)OCO4)OC2=O)cc(OC)c1OC (stereo not drawn) | 3% (inactive) |
| CNC1C(OC2C(OC3C(O)C(O)C(N=C(N)N)C(O)C3N=C(N)N)OC(C)C2(O)CO)OC(CO)C(O)C1O (stereo not drawn) | 4% (inactive) |
| NNC(=O)CCc1ccc2ccc3ccccc3c2c1 | 9% (inactive) |
| Oc1ccc2ccccc2c1C(c1ccc(Cl)cc1)c1c(O)ccc2ccccc12 | 12% (inactive) |
| CCCCN(CCCC)CCSc1ccc(Cl)cc1 | -15% (inactive) |
| CCC(C)COC(=O)c1ccc(N=Cc2ccc(C=Nc3ccc(C(=O)OCC(C)CC)cc3)cc2)cc1 (stereo not drawn) | -2% (inactive) |
| CC1(C)C(=O)OC(n2cc(F)c(=O)[nH]c2=O)C1=O (stereo not drawn) | 3% (inactive) |
| O=[N+]([O-])CC(SCc1ccccc1)c1ccc2c(c1)OCO2 (stereo not drawn) | 94% (active) |
| COc1cc2c(cc1[N+](=O)[O-])C(=O)C(Br)(Br)CCC2 | 97% (active) |
| OCC1OC(OCC(O)C(O)C(O)C(/C=N/Nc2ccccc2)=N/Nc2ccccc2)C(O)C(O)C1O (stereo not drawn) | 29% (inactive) |
| COc1ccc(N=C2C(=O)Nc3ccc(Br)cc32)cc1 | -23% (inactive) |
| Cn1c(=O)c2ccccc2c2ccccc21 | 41% (inactive) |
| CC[n+]1ccc2c(C)c3[nH]c4ccc(O)cc4c3c(C)c2c1 | 65% (inactive) |
| CC(=O)ON1C(=O)c2cccc3cccc(c23)C1=O | 93% (active) |
| COc1ccc2ccc3ccccc3c2c1C=O | 28% (inactive) |
| OC1CCCc2c1cc1ccc3cccc4ccc2c1c34 (stereo not drawn) | 98% (active) |
